# Results: ChEMBL document CHEMBL3988442, “University of Dundee, Small-Polar-MMV Screening Library” (2021)
# For some assays here: Potency and affinity values are given separately.
# Columns and labels:
# Parameters in all cases: scale not given: direction of the effect not stated beside the values
# [1] = target: Protein translocase subunit SecA (Escherichia coli (strain K12)) (UniProt P10408); test: Assay to Identify E. coli SecA ATPase Inhibitors; assay type: functional; details: 30 µM
# [2] = target: T1, Ubiquitin-activating enzyme e1, putative (Leishmania donovani (strain BPK282A1)) (UniProt E9BSI1); test: Leishmania donovani Ubiquitin Activating Enzyme (LdE1); assay type: functional; details: 30 µM
# T1 sequence (whole entry): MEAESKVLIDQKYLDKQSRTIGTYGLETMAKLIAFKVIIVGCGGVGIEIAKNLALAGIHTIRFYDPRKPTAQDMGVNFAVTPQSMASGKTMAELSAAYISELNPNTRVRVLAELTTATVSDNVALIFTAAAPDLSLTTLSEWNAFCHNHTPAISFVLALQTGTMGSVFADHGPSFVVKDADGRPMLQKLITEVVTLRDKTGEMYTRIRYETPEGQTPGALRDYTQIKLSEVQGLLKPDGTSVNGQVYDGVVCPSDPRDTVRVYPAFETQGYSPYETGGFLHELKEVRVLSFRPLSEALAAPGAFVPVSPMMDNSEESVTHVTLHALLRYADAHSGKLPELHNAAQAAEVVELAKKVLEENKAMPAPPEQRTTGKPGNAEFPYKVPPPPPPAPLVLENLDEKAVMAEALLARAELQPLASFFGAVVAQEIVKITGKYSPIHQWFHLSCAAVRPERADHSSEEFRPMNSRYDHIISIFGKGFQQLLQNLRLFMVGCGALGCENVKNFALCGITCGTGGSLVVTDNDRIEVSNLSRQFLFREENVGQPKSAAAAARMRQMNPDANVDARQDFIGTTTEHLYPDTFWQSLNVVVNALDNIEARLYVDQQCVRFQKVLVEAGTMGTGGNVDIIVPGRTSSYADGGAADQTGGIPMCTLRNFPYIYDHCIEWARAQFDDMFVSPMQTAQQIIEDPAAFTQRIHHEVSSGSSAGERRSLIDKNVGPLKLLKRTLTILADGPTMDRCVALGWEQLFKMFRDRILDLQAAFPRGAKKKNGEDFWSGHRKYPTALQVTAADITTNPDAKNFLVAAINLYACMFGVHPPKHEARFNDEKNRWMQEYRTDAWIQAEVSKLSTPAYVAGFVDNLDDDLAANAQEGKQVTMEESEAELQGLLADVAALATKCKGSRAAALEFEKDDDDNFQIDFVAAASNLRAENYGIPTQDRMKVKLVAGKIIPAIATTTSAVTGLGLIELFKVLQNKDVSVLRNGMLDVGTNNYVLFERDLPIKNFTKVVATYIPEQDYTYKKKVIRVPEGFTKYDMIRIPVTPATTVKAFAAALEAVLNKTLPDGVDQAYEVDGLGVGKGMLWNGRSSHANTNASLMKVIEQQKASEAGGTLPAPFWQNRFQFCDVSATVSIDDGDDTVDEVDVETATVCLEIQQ
# [3] = target: AMP-activated protein kinase, AMPK (Homo sapiens) (UniProt P54646+O43741+P54619+Q9UGJ0+Q9Y478+Q13131+Q9UGI9); test: AMP-dependent Kinase enzyme assay. An in vitro enzyme assay that detects ADP turnover that is directly proportional to AMPK activity. This uses naive AMPK that is activated during the assay with MK-8722; assay type: functional; details: 30 µM
# [4] = target: Sialic acid-binding Ig-like lectin 9 (Homo sapiens) (UniProt Q9Y336); test: Hs-Siglec9 ALPHAscreen SOP 20170721; details: 10 µM
# Trypanosoma cruzi = test: Trypanosoma cruzi phosphomannomutase and mannose-1-phosphate guanylyltransferase assay; assay type: functional; details: 10 µM
# [5] = target: T2, Arginase-2, mitochondrial (Homo sapiens) (UniProt P78540); test: in vitro enzyme assay to detect the production of urea directly proportional to the activity of Arginase II; assay type: functional; details: 33.3 µM; note: in the data most compounds retested in dose-response had high values
# T2 sequence (whole entry): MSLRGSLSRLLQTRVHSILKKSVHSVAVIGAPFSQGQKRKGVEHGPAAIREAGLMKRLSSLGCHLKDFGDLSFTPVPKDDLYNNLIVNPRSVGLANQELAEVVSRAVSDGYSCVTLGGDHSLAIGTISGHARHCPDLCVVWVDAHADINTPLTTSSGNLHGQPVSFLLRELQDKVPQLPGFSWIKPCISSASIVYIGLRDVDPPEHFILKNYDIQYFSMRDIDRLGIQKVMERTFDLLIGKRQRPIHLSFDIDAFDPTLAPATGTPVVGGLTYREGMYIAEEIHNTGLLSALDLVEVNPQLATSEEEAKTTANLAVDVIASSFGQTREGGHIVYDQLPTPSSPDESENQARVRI
# [6] = target: T3, Proteasome subunit beta (Trypanosoma cruzi) (UniProt O96673); test: Trypanosoma cruzi proteasome chymotrypsin-like activity (TcProtChymo) assay.; note: in the data most compounds retested in dose-response had high values; assay type: functional; details: 9.37 µM
# T3 sequence (whole entry): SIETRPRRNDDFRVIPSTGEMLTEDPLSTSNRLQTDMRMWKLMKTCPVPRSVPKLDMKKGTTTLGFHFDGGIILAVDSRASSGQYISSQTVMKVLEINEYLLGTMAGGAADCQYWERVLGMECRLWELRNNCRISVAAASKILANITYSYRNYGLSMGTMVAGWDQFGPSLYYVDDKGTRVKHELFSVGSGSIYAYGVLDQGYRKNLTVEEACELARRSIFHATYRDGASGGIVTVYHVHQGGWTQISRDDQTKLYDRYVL
# Homo sapiens = species: Homo sapiens; test: To identify inhibition of the IFN signalling (Jak-Stat) pathway via expression of an eGFP reporter gene under the control of an IFN-stimulated response element (ISRE) containing MxA promoter.; assay type: functional; details: 30 µM
# [7] = target: T4, Tyrosyl-tRNA synthetase, putative (Trypanosoma cruzi (strain CL Brener)) (UniProt Q4DSP6); test: Trypanosoma cruzi tyrosyl tRNA synthetase (TcYRS) _High Tyrosine SOP; assay type: functional; details: 30 µM; note: in the data most compounds retested in dose-response had high values
# T4 sequence (whole entry): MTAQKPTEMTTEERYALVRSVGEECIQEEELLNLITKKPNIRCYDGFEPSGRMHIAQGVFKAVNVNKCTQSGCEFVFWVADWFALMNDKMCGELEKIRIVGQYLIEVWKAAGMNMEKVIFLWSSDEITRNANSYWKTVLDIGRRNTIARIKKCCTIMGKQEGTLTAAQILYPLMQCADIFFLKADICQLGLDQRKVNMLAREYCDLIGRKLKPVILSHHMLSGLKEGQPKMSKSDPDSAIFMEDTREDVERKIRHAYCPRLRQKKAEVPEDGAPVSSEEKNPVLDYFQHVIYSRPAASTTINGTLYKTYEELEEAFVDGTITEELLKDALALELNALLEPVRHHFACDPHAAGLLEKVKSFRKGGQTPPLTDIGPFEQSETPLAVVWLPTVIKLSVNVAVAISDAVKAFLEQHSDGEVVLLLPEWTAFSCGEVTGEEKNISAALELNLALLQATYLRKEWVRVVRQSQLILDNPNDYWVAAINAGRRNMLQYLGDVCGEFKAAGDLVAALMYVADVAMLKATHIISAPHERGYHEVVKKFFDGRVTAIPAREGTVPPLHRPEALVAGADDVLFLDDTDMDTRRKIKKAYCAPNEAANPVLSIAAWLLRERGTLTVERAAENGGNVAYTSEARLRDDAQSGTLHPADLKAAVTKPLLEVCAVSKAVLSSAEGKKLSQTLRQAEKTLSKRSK
# [8] = target: T4, Tyrosyl-tRNA synthetase, putative (Trypanosoma cruzi (strain CL Brener)); test: Trypanosoma cruzi tyrosyl tRNA synthetase (TcYRS) SOP; assay type: functional; details: 30 µM
# [9] = target: Chromo domain-containing protein 1 (Saccharomyces cerevisiae (strain ATCC 204508 / S288c) (Baker's yeast)) (UniProt P32657); test: ScCHD-1 Enzyme Inhibition Assay; assay type: functional; details: 30 µM; note: in the data most compounds retested in dose-response had high values
# Chain of Chromo domain-containing protein 1 (Saccharomyces cerevisiae (strain ATCC 204508 / S288c) (Baker's yeast)) (P32657 whole entry, the tested form may be a part): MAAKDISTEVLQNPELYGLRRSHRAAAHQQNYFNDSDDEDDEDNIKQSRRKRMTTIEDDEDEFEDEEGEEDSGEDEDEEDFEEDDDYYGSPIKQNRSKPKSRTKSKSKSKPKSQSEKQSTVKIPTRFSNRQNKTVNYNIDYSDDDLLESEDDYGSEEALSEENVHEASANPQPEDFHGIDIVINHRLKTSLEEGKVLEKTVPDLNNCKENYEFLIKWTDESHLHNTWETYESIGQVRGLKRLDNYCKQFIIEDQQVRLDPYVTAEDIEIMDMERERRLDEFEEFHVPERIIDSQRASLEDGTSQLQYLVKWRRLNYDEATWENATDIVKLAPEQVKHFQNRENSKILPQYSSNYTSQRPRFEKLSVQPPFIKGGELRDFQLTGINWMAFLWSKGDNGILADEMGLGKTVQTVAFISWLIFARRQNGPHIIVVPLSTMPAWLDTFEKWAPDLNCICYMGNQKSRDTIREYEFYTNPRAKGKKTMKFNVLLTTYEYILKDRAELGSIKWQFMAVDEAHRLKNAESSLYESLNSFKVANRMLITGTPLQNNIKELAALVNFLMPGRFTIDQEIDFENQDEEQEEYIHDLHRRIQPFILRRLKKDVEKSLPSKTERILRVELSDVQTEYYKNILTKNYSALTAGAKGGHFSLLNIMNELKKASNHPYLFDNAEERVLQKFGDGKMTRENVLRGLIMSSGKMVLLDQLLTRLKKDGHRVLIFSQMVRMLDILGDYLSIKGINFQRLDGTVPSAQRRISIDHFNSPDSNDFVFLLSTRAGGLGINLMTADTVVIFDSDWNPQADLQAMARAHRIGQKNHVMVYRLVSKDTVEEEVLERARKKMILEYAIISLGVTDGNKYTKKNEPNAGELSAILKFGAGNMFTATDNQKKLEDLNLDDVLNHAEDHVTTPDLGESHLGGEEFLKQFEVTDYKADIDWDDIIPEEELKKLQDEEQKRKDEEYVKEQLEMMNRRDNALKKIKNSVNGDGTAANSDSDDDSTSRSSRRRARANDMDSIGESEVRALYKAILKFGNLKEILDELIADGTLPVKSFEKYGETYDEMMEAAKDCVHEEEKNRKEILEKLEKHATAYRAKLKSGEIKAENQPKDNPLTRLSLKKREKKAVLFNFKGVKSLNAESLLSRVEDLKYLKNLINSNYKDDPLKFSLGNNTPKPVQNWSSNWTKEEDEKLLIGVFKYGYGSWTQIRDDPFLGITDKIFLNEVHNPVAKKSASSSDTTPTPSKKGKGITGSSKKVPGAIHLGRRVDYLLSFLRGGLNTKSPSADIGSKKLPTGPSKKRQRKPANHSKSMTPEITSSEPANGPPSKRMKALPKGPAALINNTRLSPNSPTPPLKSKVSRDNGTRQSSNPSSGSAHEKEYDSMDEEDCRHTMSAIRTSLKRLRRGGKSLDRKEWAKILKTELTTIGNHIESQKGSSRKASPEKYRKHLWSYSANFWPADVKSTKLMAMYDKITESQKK
# Chain of Protein translocase subunit SecA (Escherichia coli (strain K12)) (P10408 whole entry): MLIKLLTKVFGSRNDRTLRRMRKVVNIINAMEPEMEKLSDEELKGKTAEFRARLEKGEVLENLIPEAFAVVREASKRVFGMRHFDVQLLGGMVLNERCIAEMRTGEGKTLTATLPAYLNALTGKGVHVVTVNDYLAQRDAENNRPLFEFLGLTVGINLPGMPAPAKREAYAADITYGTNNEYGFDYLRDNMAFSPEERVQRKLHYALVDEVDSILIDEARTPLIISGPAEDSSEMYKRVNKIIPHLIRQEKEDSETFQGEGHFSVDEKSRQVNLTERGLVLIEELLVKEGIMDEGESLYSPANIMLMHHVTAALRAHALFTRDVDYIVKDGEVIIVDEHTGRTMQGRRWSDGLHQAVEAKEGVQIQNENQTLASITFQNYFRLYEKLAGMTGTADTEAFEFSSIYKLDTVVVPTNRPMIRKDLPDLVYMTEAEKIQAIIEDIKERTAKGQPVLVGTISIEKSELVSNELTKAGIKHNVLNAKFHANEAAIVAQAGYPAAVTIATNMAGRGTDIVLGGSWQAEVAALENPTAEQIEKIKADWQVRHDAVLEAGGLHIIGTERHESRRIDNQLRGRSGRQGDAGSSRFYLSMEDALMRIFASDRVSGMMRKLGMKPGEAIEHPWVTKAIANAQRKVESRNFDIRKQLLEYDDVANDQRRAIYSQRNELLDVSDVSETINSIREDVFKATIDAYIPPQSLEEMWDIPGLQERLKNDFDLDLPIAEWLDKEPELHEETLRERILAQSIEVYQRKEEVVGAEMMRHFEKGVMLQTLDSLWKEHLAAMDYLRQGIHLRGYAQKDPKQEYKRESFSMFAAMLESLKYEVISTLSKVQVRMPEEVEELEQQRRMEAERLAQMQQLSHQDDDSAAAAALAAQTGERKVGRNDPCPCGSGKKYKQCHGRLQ
# Chain of Sialic acid-binding Ig-like lectin 9 (Homo sapiens) (Q9Y336 whole entry): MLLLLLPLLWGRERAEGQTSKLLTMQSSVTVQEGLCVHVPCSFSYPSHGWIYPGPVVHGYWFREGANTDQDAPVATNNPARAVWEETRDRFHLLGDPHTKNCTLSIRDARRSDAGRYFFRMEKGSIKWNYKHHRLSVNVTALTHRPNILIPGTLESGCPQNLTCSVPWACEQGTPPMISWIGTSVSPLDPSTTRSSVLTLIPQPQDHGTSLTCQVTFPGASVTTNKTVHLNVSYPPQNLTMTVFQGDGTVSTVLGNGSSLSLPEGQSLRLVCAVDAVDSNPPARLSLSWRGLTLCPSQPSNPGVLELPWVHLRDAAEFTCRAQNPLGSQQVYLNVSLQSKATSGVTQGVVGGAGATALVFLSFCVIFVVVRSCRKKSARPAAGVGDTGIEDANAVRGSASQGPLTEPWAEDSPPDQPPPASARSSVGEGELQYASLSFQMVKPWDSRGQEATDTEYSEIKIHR
Compound,Percent Effect [1],Percent Effect [2],Percent Effect [3],Percent Effect [4],Percent Effect (Trypanosoma cruzi),Percent Effect [5],Percent Effect [6],Percent Effect (Homo sapiens),Percent Effect [7],Percent Effect [8],Percent Effect [9]
CNC(=O)c1cc2c(nc1N(C)C)CCN(S(=O)(=O)C1CC1)CC2,-2.36%,10.4%,-2.46%,-6.22%,-10.8%,9.68%,8.7%,0.586%,-3.17%,-3.85%,-7.64%
CC(=O)N1CC[C@H]2OCC[C@@H](C(=O)N3CCCCO3)[C@@H]2C1,-2.31%,12%,-3.03%,10.7%,-1.97%,-8.63%,15%,-4.45%,4.23%,12.8%,-7.82%
Cn1nc(CNC(=O)C2CC2)cc1C1CC1,-5.14%,18.2%,3.71%,7.61%,2.27%,-4.52%,4%,6.02%,0%,11.5%,-7.39%
CC(C(=O)N1CCN(c2ccccc2Cl)CC1)n1cncn1 (configuration not stated),-2.18%,11.4%,2.71%,2.76%,1.33%,-1.07%,15.3%,5.34%,0%,10.1%,-25.6%
Cc1cnn(CC2CCCCN2Cc2nc(-c3ccoc3)no2)c1 (configuration not stated),-1.89%,16.2%,-6.06%,4.87%,5.19%,-5.61%,7.75%,21.5%,8.37%,23.5%,-6.74%
COCC(=O)N1CCC[C@]2(C(=O)N(C)C)CN(c3ccccn3)C[C@@H]2C1,-2.73%,5.33%,-3.72%,0.562%,5.02%,-50.4%,16.2%,-8.04%,6.25%,5%,-8.42%
CC(=O)N1CCCN(c2nccc(-c3cn(C)nc3C)n2)CC1,-5.23%,5.33%,-0.173%,25.5%,0.682%,0%,9.24%,-1.59%,0.546%,8.64%,-7.43%
Clc1ccc(CN2CCCC(Cn3cncn3)C2)c2ncccc12 (configuration not stated),-5.66%,-7.79%,-0.804%,1.38%,0.688%,-1.38%,12%,-2.35%,4.3%,3.7%,3.92%
CC(C)OCCN1CCC(N2CCN(C)C2=O)CC1,-8.32%,10.4%,-1.47%,4.31%,8.24%,-6.05%,-1.18%,6.82%,4.85%,14.6%,-9.74%
COCCN1C[C@@H]2CN(Cc3ccsc3)CCC[C@]2(C(=O)O)C1,0.995%,10.4%,4.76%,-2.5%,-5.23%,11%,16.5%,13.1%,4.23%,14.1%,-4.97%
CC(=O)NCc1ccc(C(=O)N2CCCC2c2cnn(C)c2)o1 (configuration not stated),-4.23%,-2.63%,-0.621%,3.5%,-0.467%,3.24%,6.51%,-0.0723%,-0.493%,-1.24%,2.06%
Cn1ccnc1CN1CCC2(COCCN(Cc3ccsc3)C2)C1 (configuration not stated),-3.36%,13%,-5.28%,12.1%,6%,-11%,12.2%,-9.92%,9.68%,21%,-6.67%
CCn1c(C2CCCN(Cc3nccn3CCOC)C2)nn(C)c1=O (configuration not stated),-0.824%,8.11%,-5.71%,28.2%,3.03%,32.5%,3.69%,-44.6%,9.68%,18.5%,-6.18%
CSCCC(=O)N1CCCC1c1ccsc1 (configuration not stated),0.213%,9.72%,0.426%,-10.9%,-4.76%,-1.32%,18.8%,30.2%,4.21%,0%,103%
CCC(=O)Nc1ccc(C(C)NC(=O)COCCOC)cc1 (configuration not stated),0.243%,15.8%,-1.87%,-5.07%,1.46%,-3.55%,15.1%,23.5%,4.25%,15.6%,-5.61%
O=S(=O)(c1cccnc1)N1CCN(CCn2ccnc2)CC1,-4.58%,5.48%,-1.26%,0.536%,-8.81%,-0.455%,11.7%,-0.863%,5.38%,12.5%,-5.5%
O=C1NC(c2ccccc2)=N[C@@]12CC[C@@H]1CN(Cc3ccco3)C[C@@H]12,-0.246%,5.33%,1.87%,-5.18%,2.32%,-47.5%,-0.513%,4.89%,2.08%,-5%,-2.32%
CC(C)c1nc(C2CCCN2Cc2ccno2)no1 (configuration not stated),-2.76%,-2.6%,-0.797%,8.93%,-2.81%,2.13%,-1.52%,14.5%,2.91%,-2.44%,4.2%
Cc1nn(CC(=O)N2CCC(Nc3cccnn3)CC2)c(C)c1Cl,-7.99%,10.5%,-2.51%,1.71%,10.3%,-4.6%,4.68%,14.1%,6.37%,19.5%,-11.8%
CN(C)c1cc(C(=O)NCCc2n[nH]c(=O)[nH]2)ccn1,-2.65%,2.63%,5.52%,7.32%,-0.487%,4.73%,7.38%,5.92%,3.19%,5.2%,-2.56%
Cc1nn(C)c(Cl)c1C1CCCN1C(=O)c1cc(Cl)c[nH]1 (configuration not stated),-2.13%,2.7%,0.443%,9.97%,-1.79%,2%,-1.62%,2.15%,7.39%,3.7%,2.56%
CCN(C)c1ncnc2c1CCN(C(=O)N1CCCC1)CC2,1.86%,10.7%,-0.0235%,0.87%,-8.88%,-54.7%,17.6%,-9.36%,4.17%,15%,-5.04%
